Among the data in PubChem BioAssay AID2283221 (EPA ToxCast) are outcome and AC50 values, retold here.

For orientation: AC50 means the concentration at which the activity in the assay is half-maximal.

Inconclusive results are not listed. Activity calls are given as the source filed them. Rule for the calls: active = hit-call score of the fitted dose curve at least 0.9, where 1 is the maximum; inconclusive = response in the unintended direction; inactive = score below 0.9.

The target in this assay is human Spleen Associated Tyrosine Kinase (Syk), SYK (gene 6850) (UniProt P43405). Description: NVS_ENZ_hSyk: NovaScreen (NVS) Enzymatic Assay for human Spleen Associated Tyrosine Kinase (Syk). Here is the method: NVS_ENZ_hSyk is a biochemical, single-readout assay that uses extracted gene-proteins in a cell-free assay. Measurements were taken 1 hour after chemical dosing in a 96-well plate.NVS_ENZ_hSyk is one of one assay component(s) measured or calculated from the NVS_ENZ_hSyk assay. It is designed to make measurements of enzyme activity, a form of enzyme reporter, as detected with fluorescence intensity signals by Fluorescence and electrophoretic mobility shift technology.Data from the assay component NVS_ENZ_hSyk was analyzed into 1 assay endpoint. This assay endpoint, NVS_ENZ_hSyk, was analyzed in the positive analysis fitting direction relative to DMSO as the negative control and baseline of activity. Using a type of enzyme reporter, loss-of-signal activity can be used to understand changes in the enzymatic activity as they relate to the gene SYK. Furthermore, this assay endpoint can be referred to as a primary readout, because this assay has produced […] where this one serves a enzymatic activity function. To generalize the intended target to other relatable targets, this assay endpoint is annotated to the kinase intended target family, where the subfamily is non-receptor tyrosine kinase.
Binding assays used specific radioligands (tritiated, iodinated) with non-radioactive competitive displacement ligands in agonist or antagonist protocols (as indicated) and various reference compounds and inhibitors to titrate specific binding to receptors and transporters. Most enzyme assays (CYPs, kinases, phosphatases, proteases, HDACs) used recombinant protein and specific substrates (fluorescence mostly, some colorimetric and radioactive) and inhibitors, followed by a biochemical separation of substrate and product. All assays for the biochemical HTS were initially run in duplicate at a single concentration (10 uM for CYP450 assays and 25 uM for all others). Assay-chemical combinations meeting a pre-defined threshold (e.g., 30% inhibition and other criteria defined below) were then run in singleton concentration-response format with maximum concentration of 20 uM for CYPs and 50 uM for all others. Each assay was run with positive and negative controls, and concurrent controls on every plate. The follow-up (secondary) screen tested active chemical-pairs in concentration series, as well as a few additional assays not tested in the primary screen, some selected negative inactives, and several cases re-run in the concentration series for confirmatory purposes.
As for `COP(N)(=O)SC` (configuration not stated), the outcome was inactive.

`CC[C@H](C)[C@H]1O[C@]2(C=C[C@@H]1C)C[C@@H]1C[C@@H](C/C=C(\C)[C@@H](O[C@H]3C[C@H](OC)[C@@H](O[C@H]4C[C@H](OC)[C@@H](NC)[C@H](C)O4)[C@H](C)O3)[C@@H](C)/C=C/C=C3\CO[C@@H]4[C@H](O)C(C)=C[C@@H](C(=O)O1)[C@]34O)O2`: the compound was classed as inactive.

Consider `CNc1cnn(-c2cccc(C(F)(F)F)c2)c(=O)c1Cl`, for which the compound was called inactive.

As for `S=C(S)NCCNC(=S)S.[Mn+2].[S-]C([S-])=NCCN=C([S-])[S-].[Zn+2]`, the AC50 was 9.71 µM (active).

Take `O=C(O)C1(C(=O)Nc2ccc(Cl)cc2Cl)CC1`: the AC50 was 15.4 µM (active).

Turning to `CCOCN(C(=O)CCl)c1c(C)cccc1CC`, the compound was classed as inactive.

For the compound `CCNc1nc(Cl)nc(NC(C)C)n1`, the call was inactive.
